Results as given in PubChem BioAssay (NCATS).
Records with an inconclusive call do not appear. Active and inactive are the calls of the source. Calls come from the whole dose curve; as a rule, active = well fitted curve in the direction sought with a large enough effect; inconclusive = small, poorly fitted or top-dose-only effect, or another doubt; inactive = no such curve, though single readings can be large; an effect the other way counts as inactive or inconclusive.

Experiments:
[1] = target: Glutathione peroxidase 1 (Homo sapiens) (UniProt P07203); assay: Primary qHTS Assay for Inhibitors of Recombinant Selenoprotein Glutathione Peroxidase 1 (GPX1) (AID 1845191); note: nearly all actives have a fitted effect of over 65% in size
Method in brief: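 10 nM GPX1 + cpd, 30 min RT; start w/ 1 mM GSH, 0.5 mM cumene hydroperoxide, 0.5 mM NADPH, 100 nM GR, 0.01% BSA; buffer 50 mM Tris-HCl pH 7.5, 2 mM EDTA, 150 mM NaCl; Fl 340/450, 0 & 15 min.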

[2] = Quantitative High-Throughput drug screen in 47 multiple myeloma cell lines against the NCATS MIPE library collection: FR4_PLB cell viability assay (AID 1918924; note: potency is the fitted concentration of half-maximal effect; nearly all actives have a fitted effect of over 35% in size)
Method in brief: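 Primary qHTS used for cherry-picking: cells at 500/well, library compounds for 48 h (37C, 5% CO2), luminescent ATP assay.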

[3] = Quantitative High-Throughput drug screen in 47 multiple myeloma cell lines against the NCATS MIPE library collection: Delta47_JCRB cell viability assay (AID 1918925; note: nearly all actives have a fitted effect of over 45% in size; note: potency is the fitted concentration of half-maximal effect)
Method in brief: (§1)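 Relative luminescence from CellTiter-Glo served as the viability signal, referenced to DMSO-treated (100%) and cell-free medium (0%) controls. Treatment lasted 48 hours at 37C with 500 cells per well.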

[4] = Quantitative High-Throughput drug screen in 47 multiple myeloma cell lines against the NCATS MIPE library collection: EJM_DSMZ cell viability assay (AID 1918926; note: nearly all actives have a fitted effect of over 30% in size; note: potency is the fitted concentration of half-maximal effect)
Method in brief: as §1

[5] = Quantitative High-Throughput drug screen in 47 multiple myeloma cell lines against the NCATS MIPE library collection: AMO1_DSMZ cell viability assay (AID 1918927; note: potency is the fitted concentration of half-maximal effect; nearly all actives have a fitted effect of over 30% in size)
Method in brief: as §1

[6] = target: Phospholipid hydroperoxide glutathione peroxidase GPX4 (Homo sapiens) (UniProt P36969); assay: Primary qHTS Assay for Inhibitors of Recombinant Selenoprotein Glutathione Peroxidase 4 (GPX4) (AID 1845192); note: nearly all actives have a fitted effect of over 65% in size
Method in brief: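 NADPH consumption, followed by fluorescence at 340/450 nm between 0 and 15 min, reports GPX4 activity via coupled glutathione reductase (100 nM). Enzyme 200 nM was pre-exposed to compound 30 min; 0.5 mM cumene hydroperoxide and 1 mM GSH served as substrates.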

Glutathione peroxidase 1 (Homo sapiens), sequence (P07203 whole entry, looked up): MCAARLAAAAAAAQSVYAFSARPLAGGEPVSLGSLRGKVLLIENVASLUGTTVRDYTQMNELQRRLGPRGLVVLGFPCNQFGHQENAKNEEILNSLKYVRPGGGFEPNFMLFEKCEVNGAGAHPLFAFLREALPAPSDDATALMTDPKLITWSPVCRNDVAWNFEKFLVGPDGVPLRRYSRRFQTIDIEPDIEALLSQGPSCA
Phospholipid hydroperoxide glutathione peroxidase GPX4 (Homo sapiens), sequence (P36969 whole entry, looked up): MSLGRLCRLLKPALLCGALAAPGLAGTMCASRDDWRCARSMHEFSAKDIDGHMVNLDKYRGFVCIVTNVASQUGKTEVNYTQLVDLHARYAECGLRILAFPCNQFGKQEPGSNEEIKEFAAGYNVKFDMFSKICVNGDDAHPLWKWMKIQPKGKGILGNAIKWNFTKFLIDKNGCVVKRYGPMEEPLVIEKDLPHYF

Row | SMILES | Potency [1] | Potency [2] | Potency [3] | Potency [4] | Potency [5] | Potency [6]
1 | CCc1ccc(OCc2ccccc2C(=O)Nc2ccc3nc(C)cc(N)c3c2)cc1 | inactive | 8330 nM (active) | 1180 nM (active) | 7430 nM (active) | 3320 nM (active) | 
2 | O=C1c2ccccc2-[n+]2ccc3c([nH]c4ccccc43)c21 |  | 1320 nM (active) | 1320 nM (active) | 1480 nM (active) | 5900 nM (active) | inactive
3 | CC[C@@]1(O)C[C@H](O[C@H]2C[C@H](N(C)C)[C@H](O[C@H]3C[C@H](O)[C@H](O[C@H]4CCC(=O)[C@H](C)O4)[C@H](C)O3)[C@H](C)O2)c2c(cc3c(c2O)C(=O)c2c(O)cccc2C3=O)[C@@H]1C(=O)OC | inactive | 332 nM (active) | 66.2 nM (active) | 469 nM (active) | 833 nM (active) | 
4 | O=C1C[C@@H](c2ccc(O)cc2)Oc2cc(O)cc(O)c21 | inactive |  | inactive | inactive |  | 
5 | NS(=O)(=O)c1cccc2c1C(=O)c1cccc(O)c1C2=O |  |  | 418 nM (active) | 935 nM (active) | 166 nM (active) | inactive
6 | CO[C@H]1C=CC=C(C)C(=O)NC2=CC(=O)C(NCCN(C)C)=C(C[C@@H](C)C[C@H](OC)[C@@H](O)[C@@H](C)C=C(C)[C@@H]1OC(N)=O)C2=O |  | 166 nM (active) | 46.9 nM (active) | 1480 nM (active) | 46.9 nM (active) | 
7 | O=C1c2c(O)cc(O)cc2O[C@H](c2cc(O)c(O)c(O)c2)[C@H]1O |  | 26400 nM (active) | inactive | 1660 nM (active) |  | 
8 | CC[C@]1(O)C[C@@H]2CN(CCc3c([nH]c4ccccc34)[C@@](C(=O)OC)(c3cc4c(cc3OC)N(C=O)[C@@H]3C45CCN4CC=C[C@](CC)([C@H]45)[C@@H](OC(C)=O)[C@]3(O)C(=O)OC)C2)C1 (stereo not given in full) |  | 20900 nM (active) |  |  |  | 
